Screening data from PubChem BioAssay.
PolyA inhibitor: blocks polyadenylation in yeast reporter cells. actives 0.02% (n = 300,000). activity score, % at 12 µM. AID 1875. S. cerevisiae SKY197-pL101 polyadenylation reporter, beta-gal luminescence; efflux-impaired pdr1/pdr3 knockout yeast; score 100 = 6 SD above DMSO;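 active = lowest replicate activity score at least 50, where 100 means six control SD above control mean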;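 also: yeast exposed to compound for 9 h at 30 °C; higher score means more reporter readthrough which indicates perturbed polyadenylation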
hgDAF-12 ag: agonists of H. glycines DAF-12 nuclear receptor | AID 687014 | activation, % at 6.8 µM | HEK293 GAL4-hgDAF12 UAS-luciferase reporter, agonist luminescence; normalized to butyrate control | actives 1.8% (n = 370,000);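 active = activation above a cutoff set at the mean of all screened compounds plus 3 SD, cut at about 10% in these data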;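 also: 0% = DMSO wells and 100% = sodium butyrate wells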
DAX1 inh-1: inhibits human nuclear receptor DAX1 | P51843 | HEK293 Gal4-DAX1 luciferase reporter, luminescence | inhibition, % at 6.75 µM | actives 0.99% (n = 340,000) | AID 504766;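 active = inhibition above the mean over all tested compounds plus 3 SD, cut at about 4.2% in these data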;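 also: 0% = DAX1-transfected cells with DMSO and 100% = empty-vector control cells with DMSO; inhibition shows as a rise in luminescence from relieved DAX1 repression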
hcDAF-12 act: H. contortus DAF-12 activation, primary screen | HEK293 hcDAF-12 lit1-tk-luc reporter, luminescence; 0% DMSO, 100% Δ7-dafachronic acid | activation, % at 6.8 µM | actives 1.4% (n = 370,000) | AID 652067;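 active = activation above the mean of all tested compounds plus 3 SD, cut at about 5.5% in these data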;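 also: 100% = response to 3 µM Δ7-dafachronic acid high control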
DAX1 inh-2: inhibitors of DAX1 repression of SF-1 activated StAR promoter. HEK293T StAR-luciferase reporter, SF-1/DAX-1 repression relief. inhibition, % at 6.8 µM. actives 1.1% (n = 370,000). AID 652010;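 active = inhibition above the mean over all tested compounds plus 3 SD, cut at about 3.6% in these data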;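 also: 0% = DAX-1 cells with DMSO and 100% = cells lacking DAX-1 with DMSO; higher inhibition means more luminescence from relief of DAX-1 repression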
ssDAF12 agonist: activators of S. stercoralis DAF-12 nuclear receptor; HEK293 ssDAF-12/GRIP1 lit1-tk-luc reporter, luminescence; % of 3 µM dafachronic acid response; activation, % at 6.8 µM; actives 1% (n = 370,000); AID 652126;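 active = activation above the mean over all tested compounds plus 3 SD, cut at about 0.9% in these data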;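 also: 0% = DMSO-only wells and 100% = 3 µM delta7-dafachronic acid wells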
DAX1 conf: confirmation of human DAX1 (NR0B1) inhibitors; actives 87% (n = 2,400); shares compounds with DAX1 inh-2; HEK293T StAR-promoter luciferase reporter, SF-1/DAX-1 repression; AID 652134; inhibition, % at 6.8 µM;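 active = inhibition above the average of every tested compound plus 3 SD, cut at about 3.8% in these data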;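 also: 0% = DAX-1 cells with DMSO and 100% = no DAX-1 control cells with DMSO; active compounds raise luminescence by relieving repression of the StAR reporter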
SF1 mutant ctr: counter-screen for DAX1 inhibitors: nonselective inhibitors with SF-1 AF2 mutant | shares compounds with DAX1 inh-2 | HEK293 StAR-luciferase, luminescence | inhibition, % at 6.8 µM | actives 78% (n = 2,400) | AID 652136;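 active = inhibition above the mean of all tested compounds plus 3 SD, cut at about 3% in these data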;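 also: 0% = DAX-1 transfected cells with DMSO and 100% = cells without DAX-1 with DMSO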
LXRb hcDAF ctr: counter-screen for hcDAF-12 agonists: agonists of human LXR-beta. shares compounds with hcDAF-12 act. HEK293 Gal4-LXR tk-luc reporter, luminescence, 24 h; normalized: DMSO 0%, positive control 100%. activation, % at 6.8 µM. 3,400 tested, under 10 active. AID 743027;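 active = mean percent activation of the reporter above a cutoff set as the average over tested compounds plus their standard deviation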
Target sequence (P55055 whole entry, looked up, the tested form may be a part): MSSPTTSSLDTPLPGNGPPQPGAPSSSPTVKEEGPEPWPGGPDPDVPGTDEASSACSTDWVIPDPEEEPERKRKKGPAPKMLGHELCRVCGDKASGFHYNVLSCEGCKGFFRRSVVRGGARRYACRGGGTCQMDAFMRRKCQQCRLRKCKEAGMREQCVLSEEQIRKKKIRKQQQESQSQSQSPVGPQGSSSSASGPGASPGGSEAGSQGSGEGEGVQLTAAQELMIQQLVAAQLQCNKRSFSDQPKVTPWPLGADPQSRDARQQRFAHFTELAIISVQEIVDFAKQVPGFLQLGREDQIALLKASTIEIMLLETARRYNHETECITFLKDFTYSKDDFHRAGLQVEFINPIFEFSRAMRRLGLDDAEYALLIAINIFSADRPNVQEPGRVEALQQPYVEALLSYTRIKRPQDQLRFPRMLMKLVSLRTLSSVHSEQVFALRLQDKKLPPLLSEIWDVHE
hcDAF12 ag: confirmation of H. contortus DAF-12 agonists. AID 743032. HEK293 hcDAF-12 lit1-tk-luc reporter, luminescence; % of Δ7-dafachronic acid response. activation, % at 6.8 µM. shares compounds with hcDAF-12 act. actives 61% (n = 3,400);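 active = mean activation across triplicate tests above the threshold derived from the earlier primary screen, cut at about 5.5% in these data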;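 also: 0% = DMSO only wells and 100% = 3 µM Δ7-dafachronic acid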
Active calls of the source: *. Hits are enriched below; roughly 4.1% of the tested compounds scored in any of these assays.

Screening Cc1nc(CN(C)c2ncnc3ccc(-c4ccc5c(c4)OCO5)cc23)cs1 returned hgDAF-12 ag 1, hcDAF-12 act -2, DAX1 inh-2 -4 and ssDAF12 agonist -1.
For CC1CCN(c2ccc(C(=O)O)cc2NS(=O)(=O)c2ccccc2[N+](=O)[O-])CC1 the results were hgDAF-12 ag 3, hcDAF-12 act -1, DAX1 inh-2 0 and ssDAF12 agonist -1.
Screening COC(=O)c1ccc2nc(-c3cccc(Br)c3)c(Cc3cccc(Cl)c3)n2c1 returned hgDAF-12 ag 8, hcDAF-12 act 2, DAX1 inh-2 0 and ssDAF12 agonist 0.
`COC(=O)c1ccc(-c2n[nH]c(=O)c3ccccc23)cc1` gave PolyA inhibitor 2, hgDAF-12 ag 0, DAX1 inh-1 0, hcDAF-12 act -2, DAX1 inh-2 0 and ssDAF12 agonist -1.
Cc1ccc(C(=O)/C=C/Nc2ccccc2C(N)=O)cc1 was read as PolyA inhibitor -3, hgDAF-12 ag 12*, DAX1 inh-1 -2, hcDAF-12 act 7.0*, DAX1 inh-2 4.7*, ssDAF12 agonist 1.8*, DAX1 conf 12*, SF1 mutant ctr 7.0*, LXRb hcDAF ctr 2 and hcDAF12 ag 7.0*.
`CC(C)(C)N1Cc2nnn(Cc3ccccc3)c2-c2cc(F)ccc2S1(=O)=O` gave hgDAF-12 ag -1, hcDAF-12 act -2, DAX1 inh-2 0 and ssDAF12 agonist -1.
For CCCC(C(=O)O)N1C(=O)/C(=C2\C(=O)N(C)c3ccccc32)SC1=S (stereo not given) the results were hgDAF-12 ag 0, DAX1 inh-1 -1, hcDAF-12 act 3, DAX1 inh-2 0 and ssDAF12 agonist 0.
C/C(=N\NC(=O)c1ccccc1O)c1ccc(NC(=O)c2ccccc2)cc1 was read as hgDAF-12 ag 12*, DAX1 inh-1 0, hcDAF-12 act 7.4*, DAX1 inh-2 6.0*, ssDAF12 agonist 0, DAX1 conf 3, SF1 mutant ctr 2, LXRb hcDAF ctr 0 and hcDAF12 ag 2.
`Cc1ccc2c(c1)Cc1nc3ccccc3nc1-2` gave PolyA inhibitor -4, hgDAF-12 ag 20*, DAX1 inh-1 -2, hcDAF-12 act 17*, DAX1 inh-2 7.4*, ssDAF12 agonist 2.8*, DAX1 conf 14*, SF1 mutant ctr 8.5*, LXRb hcDAF ctr 2 and hcDAF12 ag 15*.
Cc1cnc(NC(=O)c2sc3ccccc3c2Cl)s1 was read as PolyA inhibitor -19, hgDAF-12 ag 30*, DAX1 inh-1 2, hcDAF-12 act 17*, DAX1 inh-2 5.4*, ssDAF12 agonist 3.1*, DAX1 conf 6.4*, SF1 mutant ctr 2, LXRb hcDAF ctr 2 and hcDAF12 ag 17*.
For Cc1ccc(-c2nnc(Nc3ccccc3)o2)cc1 the results were PolyA inhibitor -9, hgDAF-12 ag 6, DAX1 inh-1 -5, hcDAF-12 act 8.0*, DAX1 inh-2 5.5*, ssDAF12 agonist 0, DAX1 conf 19*, SF1 mutant ctr 8.6*, LXRb hcDAF ctr 2 and hcDAF12 ag 6.5*.
CCc1ccc(NC(=O)c2cnn3ccccc23)cc1 was read as PolyA inhibitor 22, hgDAF-12 ag 5, DAX1 inh-1 -4, hcDAF-12 act 12*, DAX1 inh-2 5.5*, ssDAF12 agonist 1, DAX1 conf 6.1*, SF1 mutant ctr 1, LXRb hcDAF ctr 2 and hcDAF12 ag 19*.
Clc1ccc(-c2cn3c(n2)-c2ccccc2C3)cc1Cl was read as PolyA inhibitor -39, hgDAF-12 ag 20*, DAX1 inh-1 2, hcDAF-12 act 17*, DAX1 inh-2 5.9*, ssDAF12 agonist 2.0*, DAX1 conf 9.2*, SF1 mutant ctr 6.4*, LXRb hcDAF ctr 2 and hcDAF12 ag 15*.
Screening COc1cccc(NC(=O)N2CCCCCC2)c1 returned PolyA inhibitor -5, hgDAF-12 ag 5, DAX1 inh-1 1, hcDAF-12 act 7.7*, DAX1 inh-2 4.6*, ssDAF12 agonist -1, DAX1 conf 5.7*, SF1 mutant ctr 4.0*, LXRb hcDAF ctr 0 and hcDAF12 ag 1.
For Cc1cc(C(=O)NC2CCC(C)CC2)c(C)o1 (stereo not given) the results were PolyA inhibitor 17, hgDAF-12 ag 8, DAX1 inh-1 3, hcDAF-12 act 13*, DAX1 inh-2 7.5*, ssDAF12 agonist 0, DAX1 conf 14*, SF1 mutant ctr 6.7*, LXRb hcDAF ctr 1 and hcDAF12 ag 7.7*.
Screening Cc1ccc(C(=O)C2CCN(CC(=O)N3CCCC3)CC2)cc1 returned hgDAF-12 ag 1, hcDAF-12 act -2, DAX1 inh-2 -1 and ssDAF12 agonist -1.
`CCCCCCCCN1C(=O)N2Cc3ccccc3C2CS1(=O)=O` (stereo not given) gave hgDAF-12 ag 0, hcDAF-12 act -1, DAX1 inh-2 -1 and ssDAF12 agonist -1.
For COc1cc(S(=O)(=O)n2cnc(C)c2)ccc1Cl the results were PolyA inhibitor 0, hgDAF-12 ag -1, DAX1 inh-1 0, hcDAF-12 act 0, DAX1 inh-2 1 and ssDAF12 agonist 1.
Screening CCCCN(C)C(=O)CSc1nnc(-c2cc(OC)c(OC)c(OC)c2)o1 returned hgDAF-12 ag -1, hcDAF-12 act -2, DAX1 inh-2 0 and ssDAF12 agonist -1.
Cc1ccc(/C=N/Nc2cccc(C(=O)O)c2)s1 was read as PolyA inhibitor 3, hgDAF-12 ag 27*, DAX1 inh-1 -4, hcDAF-12 act 12*, DAX1 inh-2 8.3*, ssDAF12 agonist 2.5*, DAX1 conf 17*, SF1 mutant ctr 8.5*, LXRb hcDAF ctr 2 and hcDAF12 ag 14*.
